Results with a measured potency or affinity are listed apart. Active and inactive are the calls of the source.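 Rule for the calls: active = cell killing with a fitted half-effect concentration at or below twice the top valid dose; inconclusive = flat curve with 30 to 70 percent drop, or poor fit; inactive = the rest.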
Assay: viability loss in HEK293T kidney cells – cell-based, ATP luminescence, cherry-pick, set 6, cytotoxicity control, dose response (AID 1053126)

Row | Structure (SMILES) | outcome
1 | CCN(CC)CCNC(=O)c1sc2nc(-c3ccccc3)cn2c1C | inactive
2 | Cc1nc(CCNC(=O)Cc2ccc(Cl)cc2)cs1 | inactive
3 | CCOc1ccc2nc(NCCCNS(=O)(=O)c3ccc(F)cc3)c(C#N)cc2c1 | inactive
4 | CCCn1c(=N)c(S(=O)(=O)c2ccccc2)cc2c(=O)n3ccccc3nc21 | inactive
5 | O=C(COC(=O)c1cc(S(=O)(=O)N2CCCCC2)ccc1N1CCOCC1)c1ccccc1Cl | inactive
6 | CCN(CC)c1ccc2cc(C(N)=O)c(=O)oc2c1 | inactive
7 | Cc1ccc(S(=O)(=O)Nc2ccc(Nc3ccccc3)cc2)cc1 | inactive
8 | CCC(C)NC(=S)N1CCN(Cc2ccc3c(c2)OCO3)CC1 (centres undefined) | inactive
9 | Cn1cc(C(c2ccccc2OCC(=O)O)c2cn(C)c3ccccc23)c2ccccc21 | inactive
10 | CCCN1CCc2c(sc(NC(=O)C3CCN(S(=O)(=O)c4cccs4)CC3)c2C(N)=O)C1 | inactive
11 | COc1ccc(C2C3=C(CCCC3=O)N(CC(=O)O)C3=C2C(=O)CCC3)cc1 | inactive
12 | CNNC(=S)NC1CC2CC1C1C=CCC21 (centres undefined) | inactive
13 | CCN(CC)c1ccc2cc(C#N)c(=O)oc2c1 | inactive
14 | Cc1oc(/N=C/c2ccc(F)cc2)c(C#N)c1C | inactive
15 | COc1ccc(Br)c(Cn2c(C)c(C(=O)NCc3ccc4c(c3)OCCO4)sc2=O)c1 | inactive
16 | O=c1oc2cc(O)ccc2cc1S(=O)(=O)c1ccccc1 | inactive
17 | O=C(O)c1ccc(N/N=C/c2ccc(-c3ccccc3Cl)o2)cc1 | inactive
18 | CC(C)N1CCc2c(sc(NC(=O)Cc3ccccc3)c2C#N)C1 | inactive
19 | Cc1cccn2c(=O)c3cc(C(N)=S)c(=N)n(CCCN4CCOCC4)c3nc12 | inactive

Reference: PubChem BioAssay AID1053126 (Broad Institute, 2014)
